This note sets out measurements from ChEMBL document CHEMBL3988442, “University of Dundee, Small-Polar-MMV Screening Library” (2021).

The target in the experiment is AMP-activated protein kinase, AMPK (Homo sapiens) (UniProt P54646+O43741+P54619+Q9UGJ0+Q9Y478+Q13131+Q9UGI9). Description: AMP-dependent Kinase enzyme assay. An in vitro enzyme assay that detects ADP turnover that is directly proportional to AMPK activity. This uses naive AMPK that is activated during the assay with MK-8722. Also noted: scale not given: direction of the effect not stated beside the values. Particulars: 30 µM. It is filed as functional.
Take `NC(=O)c1cn[nH]c1NC(=O)c1ccc2c(c1)OCO2`: the Percent Effect was determined as 5.07%.
In the case of `Cc1ccc(CNc2cc3c(cc2Cl)NC(=O)CO3)cc1C` it was -0.667%.
In the case of `Cc1cccc(C)c1NC(=O)NCC1CCCN(C2CCOCC2)C1` (centres undefined) it was 5.67%; in that of `CS(=O)(=O)N1CC[C@]2(O)CCN(c3cc(C#N)ccn3)C[C@@H]2C1`, -6.37%.
As to `CN(C)C(=O)Cn1cnc2c(Br)cccc2c1=O`, the Percent Effect is -4.74%.
The figure for `O=C(NCC(=O)N1CCCCC1)c1sccc1C1CC1` is -1.89%; for `CN(C(=O)c1ccc2c(c1)nc(N1CC[C@H](O)C1)n2C)C1CCSCC1` it is 9.79%; for `CC(NCc1cnc(N2CCN(C)CC2)nc1)c1ccc(F)cc1` (centres undefined) it is -1.25%.
The figure for `Cc1nc(C(NS(=O)(=O)N(C)C)c2ccccc2F)no1` (centres undefined) is -2.57%; for `CN1C[C@H](c2ccccc2)[C@H]2CN(C(=O)Cc3cccc(O)c3)CC[C@H]21` it is 15.8%; for `CC(=O)N1CCCN(C(=O)NC(C)Cn2ccnc2)CC1` (centres undefined) it is -5.96%.
The figure for `CC(NCC(=O)Nc1ccc(N2CCCCCC2)cc1)c1cccs1` (centres undefined) is 16.8%; for `CCc1noc(C(C)N2CCN(Cc3noc(C4CC4)n3)CC2)n1` (centres undefined) it is 0.498%.
Turning to `CCC(C)Oc1ccc(CNCCNC(C)=O)cc1OC` (centres undefined), the Percent Effect is 2.89%.
The figure for `CCc1cc(N2CCC(NCCc3nc(C)c(C)s3)CC2)nc(C)n1` is 4.15%; for `COC(=O)NCC(=O)N1CCCn2nc(CN3CC[C@H](F)C3)cc2C1` it is 5.46%.
The figure for `O=C(Cc1ccc(Cl)s1)Nc1ccc2c(c1)C(=O)NC2=O` is 68.3%; for `CC(C)c1ccc(/C=C/CC(=O)NC2CCN(C(N)=O)CC2)cc1` it is -2.39%.
The figure for `CCNC(=O)c1ccc(NC(=O)N(C)Cc2cccn2C)c(C)c1` is 12.2%; for `O=C(NCCNCc1cccc2c1OCCCO2)C1CCCC1` it is -0.551%; for `Cn1cc(CN(C(=O)c2ccc3ncsc3c2)C2CC2)cn1` it is 10.2%.
Turning to `Cc1nc(NC2(CN3CCCCC3)CCCCC2)c2cnn(C)c2n1`, the Percent Effect was 5.76%.
In the case of `Cc1cc(C)c2c(NC(C)c3nncn3C3CCCC3)ncnc2n1` (centres undefined) it was 4.35%; in that of `Cc1ccccc1CC(=O)NCc1cnc(CC2CCN(C)CC2)cn1`, 4.22%; in that of `CSCC(C)(O)CNS(=O)(=O)c1cccc(C)c1` (centres undefined), -0.713%.
As for `O=C(CC1CC1)N1C[C@@H](O)[C@H](N2CCN(c3ccccc3)CC2)C1`, the Percent Effect was -9.15%.
In the case of `c1nn(C2CCCCC2)cc1-c1cncn1CCCN1CCCCC1` it was 1.56%.
The figure for `CCc1ncc(C(=O)NCCN2CCNC2=O)cn1` is 0.385%.
For the molecule `COc1ccc(Cl)cc1C(=O)NCc1cnn(C)c1C`, the Percent Effect stood at 7.53%.
On to `Cc1ncc(CC(=O)N2CCCCC2CCN2CCCC2)c(=O)[nH]1` (centres undefined), for which the Percent Effect was determined as 0.508%.
For the molecule `Cc1nnc(CN(C)CC(=O)N2CCCC(C)CC2)n1C` (centres undefined), the Percent Effect worked out at 0.221%.
In the case of `Cc1cnn(C2CN(c3nc(-c4ccncc4)nc4c3CCC4)C2)c1` it was 4.55%; in that of `CCOC(=O)c1n[nH]cc1CN1CCOC(Cc2ccc(OC)cc2)C1` (centres undefined), 2.27%.
In the case of `Cc1nn(C)c2nc(N3CCCCC3c3ccc(F)cc3)sc12` (centres undefined) it was 3.9%.
Turning to `NC(=O)NC1CCN(Cc2ccc3c(c2)CCC3)CC1`, the Percent Effect was 2.24%.
The figure for `CC(C)c1nc2n(n1)CC(NCc1cc3ccccc3o1)CC2` (centres undefined) is 0.664%.
Regarding `CCN(Cc1nccn1C)C1CCN(c2ccccc2)C1=O` (centres undefined), the Percent Effect was -7.13%.
The figure for `NC(=O)c1ccnc(N2CCCC(CO)(Cc3ccccc3)C2)c1` (centres undefined) is 11.6%; for `CNC(=O)N1CCOCC1c1c(C)nn(C)c1C` (centres undefined) it is -2.45%.
